HT1080NT lethal = kills 2HG-producing HT-1080-NT fibrosarcoma cells; actives 1.6% (n = 360,000); HT-1080-NT fibrosarcoma viability, CellTiter-Glo ATP luminescence, 48 h; Potency, µM (titrated, usually from 46.1 µM), for the others: top-dose activity, negative = less viability, most hits filed as cytotoxic;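 also: NT is the 2HG producing partner of a matched IDH1 knockdown line; potency is read from the fitted curve at half-maximal effect; 0% = DMSO-treated cells and -100% = media-only wells without cells; nearly all actives have a fitted effect of over 55% in size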
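Luminescent CellTiter-Glo readout after 48 hours of compound exposure at 37 degrees C defined viability of HT-1080-NT cells. Activity was normalized to DMSO wells and cell-free media wells; concentration-response curves were fitted and assigned curve classes.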
IL-1B inflam inh = inhibitors of inflammasome signaling (IL-1 beta secretion); activity change, % at 57.5 µM; THP-1 LPS/ATP IL-1B secretion, AlphaLISA, 16 h; active compounds read low; actives 4.7% (n = 360,000); in the data active = activity change below about -50%; inconclusive = mostly about -30% to -49%
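Secreted IL-1B measured by AlphaLISA bead assay after 16 h compound exposure of THP-1 cells; compounds (final up to 57.5 uM) added 1 h before LPS (250 ng/mL) and ATP (1.25 mM) stimulation; lower signal means less secretion.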
HT1080 IDH1KD tx = HT-1080 IDH1 knockdown cell toxicity (counter line); HT-1080 IDH1 knockdown viability, ATP luminescence, 48 h; Potency, µM (titrated, usually from 46.1 µM), for the others: at the top dose activity, negative = toxicity, actives largely listed as cytotoxic; actives 2% (n = 360,000); AID 686971;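 also: potency is read from the fitted curve at half-maximal effect; 0% = DMSO wells and -100% = cell-free medium wells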
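In this qHTS, HT-1080 cells depleted of IDH1 are exposed for 48 h at 37 °C to compound titrations. Toxicity is scored from CellTiter-Glo luminescence, with DMSO as full viability and medium alone as none.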
ELG1 DNA repair = ELG1-dependent DNA repair inhibition. AID 504467. Potency, µM (highest dose often 46.1 µM), inactives show top-dose activity change, negative = inhibition, most hits filed as inhibitors. HEK293T ELG1-luciferase reporter, luminescence, 16 h; DNA damage induced by 5-fluorouridine. actives 2.3% (n = 330,000); also: potency is read from the fitted curve at half-maximal effect; nearly all actives have a fitted effect of over 55% in size
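Cells (2,000 per well) received 5-fluorouridine plus test compound or DMSO and were incubated 16 hr at 37 °C, 5% CO2. Luciferase activity was read by luminescence 30 min after ONE-Glo addition; signal suppression marked inhibition of damage-induced ELG1 function.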
DT40 TDP1 CPT = growth inhibition of DT40 Tdp1-/-;hTDP1 cells with camptothecin (screen for TDP1 inhibitors); actives 12% (n = 420,000); chicken DT40 Tdp1-/-;hTDP1 cells + 20 nM CPT, ATP luminescence, 48 h; Potency, µM (doses to about 46.2 µM), for inactives: at the top dose activity change, negative = growth inhibition, hits mostly inhibitors; also: potency is read from the fitted curve at half-maximal effect; nearly all actives have a fitted effect of over 55% in size
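Chicken DT40 Tdp1-/- cells complemented with human TDP1, 400 cells/well, exposed to compounds plus 20 nM camptothecin for at least 48 h at 37 C; viability read as ATP content by CellTiter-Glo luminescence.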
TDP1 cell noCPT = qHTS for Inhibitors of human tyrosyl-DNA phosphodiesterase 1 (TDP1): qHTS in cells in absence of CPT | DT40 Tdp1-/- hTDP1 cells, no CPT, ATP luminescence, 48 h | Potency, µM (doses to about 46.2 µM), for inactives: at the top dose activity change, negative = growth inhibition, hits mostly inhibitors | actives 15% (n = 420,000) | AID 686978, 2013; also: potency is read from the fitted curve at half-maximal effect; nearly all actives have a fitted effect of over 55% in size
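A cellular qHTS used chicken DT40 cells lacking endogenous Tdp1 but carrying stably transfected human TDP1. Compounds were applied without camptothecin, and cell growth kinetics were judged by ATP-dependent luminescence after ≥48 hr.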
Active calls of the source: *; ? = inconclusive; . = no result given; [ ] = another dose, or the depositor's remark. An excerpt weighted towards active compounds, which were near 19% of everything screened. Unless noted, calls follow the shape of the dose curve; as a rule, active = well fitted curve in the direction sought with a large enough effect; inconclusive = small, poorly fitted or top-dose-only effect, or another doubt; inactive = no such curve, though single readings can be large; an effect the other way counts as inactive or inconclusive. Unless noted, % is scaled to controls: 0 for no effect and ±100 for the full control effect.

SMILES | HT1080NT lethal | IL-1B inflam inh | HT1080 IDH1KD tx | ELG1 DNA repair | DT40 TDP1 CPT | TDP1 cell noCPT
COc1ccc(OC)c(NC(=O)N2C[C@H]3C[C@@H](C2)c2cccc(=O)n2C3)c1 | 3% | 18 | 2% | -5% | 23% | -6%
COC(=O)C1=C(c2ccc(Cl)c(C(F)(F)F)c2)C[C@@H]2CC[C@H]1N2C(=O)NCC1CC1 | -12% | -6 | -21% | -5% | 15µM* | 18µM*
Cc1ccccc1S(=O)(=O)N(C)C[C@@H]1OCc2ccccc2-c2c(n(C)c3ccccc23)C(=O)N([C@H](C)CO)C[C@@H]1C | -13% | -9 | -23% | . | 16µM* | 21µM*
C[C@H]1CCCC=CC2C[C@H](O)C[C@@H]2[C@H](O)C=CC(=O)O1 (some centres undefined) | . | . | . | . | 0.028µM* | 0.15µM*
CC(=O)OCC1=C(C(=O)O)N2C(=O)[C@@H](N)[C@H]2SC1 | . | . | . | . | 9%[21.1 µM] | -2%[21.1 µM]
COC1C=CC23c4cc5c(cc4CN(CC2O)C3C1)OCO5 (centres undefined) | . | . | . | . | 2.1µM* | 1.3µM*
O=C(NN1C(=O)C2C3C=CC([C@H]4CC34)[C@@H]2C1=O)c1ccc(Br)cc1 (some centres undefined) | -1% | 30 | 2% | ? | -7% | -7%
CCc1ccccc1NC(=O)c1cccn(Cc2ccccc2F)c1=O | . | . | . | . | -10% | -1%
COC1=CC(=O)[C@]2(C=C1OC)OC[C@@H]1Oc3c(ccc4c3C=CC(C)(C)O4)C(=O)[C@@H]12 | -19% | -4 | -10% | 1.2µM* | 0.29µM* | 0.21µM*
COc1ccccc1N1CCN(Cc2ccc(F)cc2)CC1 | 1% | 4 | -8% | 4% | -24% | -29%
CCOP(=O)(OCC)/C(=N/OC(=O)c1ccccc1C)C(N)=O | -16% | -103* | ? | 0% | ? | 13µM*
CCCCOc1ccc(CN2C(=O)C(=O)c3cc(C)ccc32)cc1OC | . | . | . | . | 1µM* | 0.73µM*
COc1ccc(CN2CCCC(C(=O)c3cccc(Cl)c3)C2)cc1 (centres undefined) | -1% | -12 | -1% | -2% | ? | ?
N[C@H](CCP(=O)(O)O)C(=O)O | . | . | . | . | 2% | 6%
O=c1[nH]c(O)c(C=Nc2cccc(F)c2)c(=O)[nH]1 | -3% | -2 | 2% | 0% | 6% | -4%
O=C(NN1C(=O)C2C3C=CC(C4CC34)C2C1=O)c1cccc(Br)c1 (centres undefined) | 1% | 0 | 0% | 0% | -25% | ?
O=C(NCc1ccccc1)c1cccn(Cc2ccccc2)c1=O | -2% | 14 | 0% | -29% | ? | ?
COC(=O)C1=C(c2c(C)noc2C)C[C@@H]2CC[C@H]1N2C(=O)NC1CC1 | 2% | 5 | 11% | 1% | 14% | 1%
CC[C@H](C)[C@H]1O[C@]2(C=C[C@@H]1C)C[C@@H]1C[C@@H](C/C=C(\C)[C@@H](O[C@H]3C[C@H](OC)[C@@H](O[C@H]4C[C@H](OC)[C@@H](O)[C@H](C)O4)[C@H](C)O3)[C@@H](C)/C=C/C=C3\CO[C@@H]4[C@H](O)C(C)=C[C@@H](C(=O)O1)[C@]34O)O2 | . | . | . | . | ? | 16µM*
CCC(C(=O)Nc1ccccc1C(=O)OC)n1nc(C)c2c(C)n(-c3ccc(C)cc3)nc2c1=O (centres undefined) | . | . | . | . | 7.3µM* | 12µM*
Cc1cccc(N2C(=O)NC(=O)/C(=C\c3cc(C)n(-c4sc5c(c4C#N)CCCC5)c3C)C2=O)c1C | ? | -138* | 16µM* | ? | ? | ?
COc1ccc(C(=O)Nc2ccc(S(=O)(=O)N(Cc3ccccc3)c3ccccc3)cc2)cc1 | . | . | . | . | 13µM* | 5.2µM*
CN(C)c1ccc(N=O)cc1 | . | . | . | . | 0.56µM* | 5µM*
COc1ccc(N2CCN(CCc3ccncc3)CC2)cc1 | 11% | -11 | 13% | 1% | 6% | -5%
Cc1c(NS(=O)(=O)c2ccccc2)ccc([N+](=O)[O-])c1Cl | 2.9µM* | -23 | ? | . | ? | 16µM*
SMILES | HT1080NT lethal | IL-1B inflam inh | HT1080 IDH1KD tx | ELG1 DNA repair | DT40 TDP1 CPT | TDP1 cell noCPT
N#CC(C#N)=NNc1ccc(OC(F)(F)F)cc1 | . | . | . | . | 1.1µM* | 1.1µM*
COc1ccc(-c2csc(Nc3ccc(S(N)(=O)=O)cc3)n2)cc1 | ? | ? | 18µM* | 16µM* | ? | ?
CN(C)S(=O)(=O)c1cccc(C(=O)N2CCC(C(=O)O)(c3ccccc3)CC2)c1 | 18% | -1 | 21% | -1% | 6% | -4%
CCC(Oc1cc(Cl)ccc1Cl)C(=O)N1CCC2(CC1)OCCO2 (centres undefined) | 15% | -8 | 0% | ? | -24% | -12%
COc1ccccc1N1C(=O)CC(=O)NC1=O | 0% | 5 | -2% | 16% | -1% | 2%
COc1ccc(CN2CCN(C(=O)COc3cccc(C)c3)CC2)c(OC)c1 | 4% | -11 | -18% | -28% | ? | ?
Cc1ccc(-c2nc3ccccc3c(=O)n2-c2ncccc2C)cc1 | -8% | 26 | -1% | 8% | -22% | ?
CCCCc1ccc(NC(=O)c2ccc3c(c2)CCN3S(=O)(=O)CC)cc1 | . | . | . | . | 7.3µM* | 3.7µM*
CCN1C[C@]2(COC)CC[C@H](OC)[C@@]34C5C[C@@H]6[C@@H](OC)C[C@@]7(OCO[C@@]7([C@@H](O)C23)[C@@H]14)C5[C@H]6OC (some centres undefined) | . | . | . | . | 0% | 0%
O=C(NN=Cc1ccc(O)c(O)c1)c1ccccc1 | 11% | 0 | -3% | . | 23µM* | 23µM*
Fc1cccc(CNCCc2c[nH]c3ccccc23)c1 | 1% | ? | 2% | -2% | ? | ?
CCOc1ccc(C(=O)N2CCC(c3noc(-c4ccc(S(=O)(=O)N5CCCC5)cc4)n3)CC2)cc1 | . | . | . | . | ? | 16µM*
COc1cccc(Cn2c(-c3cccs3)noc2=O)c1 | -27% | -19 | ? | 2% | -11% | ?
COP(=S)(OC)Oc1ccc(S(N)(=O)=O)cc1 | . | . | . | . | -7% | -4%

Source: PubChem (National Center for Advancing Translational Sciences (NCATS))
